Sampled rows, rich in hits. Any-hit rate of the full collection: about 5.7%.
JMJD2E inh – qHTS Assay for Inhibitors of Human Jumonji Domain Containing 2E (JMJD2E) | 230,000 tested, 1.6% active | Potency, µM (doses to about 57.1 µM), for the others: at the highest dose activity change, negative = inhibition, most hits filed as inhibitors | Lysine-specific demethylase 4E (Homo sapiens), B2RXH2 | JMJD2E catalytic domain, FDH-coupled NADH fluorescence (FDH is formaldehyde dehydrogenase); active = well fitted inhibition curve with a large enough effect, not every such curve was filed as active; inconclusive = small, poorly fitted or top-dose-only effect, or another doubt; inactive = no such curve, though single readings can be large or run the other way;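 also: potency is read from the fitted curve at half-maximal effect; 0% = wells with enzyme and -100% = buffer wells without enzyme; nearly all actives have a fitted effect of over 50% in size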
PI5P4K alpha inh – qHTS for Inhibitors of phosphatidylinositol 5-phosphate 4-kinase (PI5P4K). Phosphatidylinositol 5-phosphate 4-kinase type-2 alpha (Homo sapiens), P48426. PI5P4Kalpha enzyme, ADP-Glo luminescence, 60 min; stronger effect = lower value. max response, %. 330,000 tested, 1.2% active; active = max response of -50% or lower; inconclusive = between -30% and -50%; inactive = -30% or higher; also: value at the top dose of about 77 µM; % is scaled to controls: 0 for no effect and ±100 for the full control effect
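Single end-point luminescence (ADP-Glo) quantified ADP from PI5P4Kalpha turnover; ATP 5 microM final, 1 h at RT, 0.1% CHAPS and 0.28 mM EGTA in HEPES pH 7.4.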
JMJD2A Tudor inh – qHTS Assay for Inhibitors of JMJD2A-Tudor Domain | Lysine-specific demethylase 4A (Homo sapiens), O75164 | AlphaScreen JMJD2A-Tudor / H3K4me3 peptide binding | Potency, µM (series often up to 114 µM), without a hit: at the highest dose activity change, negative = inhibition, actives largely listed as inhibitors | 390,000 tested, 4.4% active; also: potency is read from the fitted curve at half-maximal effect; % is scaled to controls: 0 for no effect and ±100 for the full control effect; nearly all actives have a fitted effect of over 50% in size
BAZ2B inh – qHTS Assay for Inhibitors of BAZ2B. AlphaScreen BAZ2B-H3K14Ac peptide displacement. AID 504333, 2011. 360,000 tested, 4.4% active. Bromodomain adjacent to zinc finger domain protein 2B (Homo sapiens), Q9UIF8. Potency, µM (doses to about 114 µM), inactives show at the highest dose activity change, negative = inhibition, hits mostly inhibitors; also: potency is read from the fitted curve at half-maximal effect; % is scaled to controls: 0 for no effect and ±100 for the full control effect; nearly all actives have a fitted effect of over 60% in size
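BAZ2B 50 nM plus b-H3(5-23)K14Ac 50 nM, PBS pH 7.4/0.01% Tween-20, 30 min RT; compound added (max 110 uM), 30 min RT; streptavidin donor/Ni-chelate acceptor beads 10 ug/mL final, 20 min dark; AlphaScreen read.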
L3MBTL1 block – qHTS Assay for the Inhibitors of L3MBTL1. Lethal(3)malignant brain tumor-like protein 1 (Homo sapiens), Q9Y468. AlphaScreen L3MBTL1–H3K9me1 peptide binding. Potency, µM (top dose mostly 57.1 µM), inactives show top-dose activity, negative = inhibition, hits mostly inhibitors. 230,000 tested, 0.66% active; also: potency is read from the fitted curve at half-maximal effect; % is scaled to controls: 0 for no effect and ±100 for the full control effect; nearly all actives have a fitted effect of over 60% in size
Target sequence (Q9Y468 whole entry, looked up): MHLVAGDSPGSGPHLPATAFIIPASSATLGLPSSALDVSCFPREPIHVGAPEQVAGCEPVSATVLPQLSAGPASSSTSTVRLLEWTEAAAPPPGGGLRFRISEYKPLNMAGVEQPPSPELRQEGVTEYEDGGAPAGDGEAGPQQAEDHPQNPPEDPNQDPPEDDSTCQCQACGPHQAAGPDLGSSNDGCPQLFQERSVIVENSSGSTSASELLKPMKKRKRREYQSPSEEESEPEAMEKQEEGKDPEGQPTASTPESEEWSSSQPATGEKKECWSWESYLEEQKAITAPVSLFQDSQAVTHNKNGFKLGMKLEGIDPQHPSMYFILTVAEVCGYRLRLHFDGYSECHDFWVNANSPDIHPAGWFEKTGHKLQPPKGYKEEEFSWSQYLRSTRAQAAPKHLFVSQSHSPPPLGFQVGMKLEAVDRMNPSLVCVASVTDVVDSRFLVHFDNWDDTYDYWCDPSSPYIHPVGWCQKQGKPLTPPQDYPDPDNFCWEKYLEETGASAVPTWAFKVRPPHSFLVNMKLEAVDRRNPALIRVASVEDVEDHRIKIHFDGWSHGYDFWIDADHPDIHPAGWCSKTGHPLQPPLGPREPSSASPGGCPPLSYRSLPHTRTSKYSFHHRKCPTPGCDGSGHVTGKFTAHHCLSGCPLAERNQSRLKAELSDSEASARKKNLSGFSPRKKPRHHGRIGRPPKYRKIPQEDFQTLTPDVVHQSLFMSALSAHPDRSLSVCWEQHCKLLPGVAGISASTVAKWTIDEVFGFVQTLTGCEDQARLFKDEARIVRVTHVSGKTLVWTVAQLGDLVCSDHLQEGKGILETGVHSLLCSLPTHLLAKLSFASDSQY
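L3MBTL1 (50 nM) pre-complexed 30 min with biotinylated H3(1-15)K9me1 peptide (75 nM), then compounds added for 30 min at room temperature; AlphaScreen streptavidin donor/nickel chelate acceptor beads (10 ug/mL final) read after 30 min dark incubation.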
HP1b chromo inh – HTS for Inhibitors of HP1-beta Chromodomain Interactions with Methylated Histone Tails | Chromobox protein homolog 1 (Homo sapiens), P83916 | AlphaScreen HP1-beta / biotin-H3K9me3 peptide binding | Potency, µM (doses to about 114 µM), without a hit: top-dose activity change, negative = inhibition, actives largely listed as inhibitors | 390,000 tested, 0.56% active; also: potency is read from the fitted curve at half-maximal effect; nearly all actives have a fitted effect of over 70% in size
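AlphaScreen: HP1-beta (50 nM) preformed 30 min with biotin-H3(1-18)K9me3 peptide (50 nM) in PBS pH 7.4, 0.01% Tween-20. Compound added for 30 min at RT, then streptavidin donor/nickel chelate acceptor beads (10 ug/mL) for 30 min.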
* marks the source's active call; other numbers are inactive results; ? = inconclusive; . = not tested or not shown; [ ] = dose if it differs, or a comment. Unless noted, calls follow the shape of the dose curve; as a rule, active = well fitted inhibition curve with a large enough effect; inconclusive = small, poorly fitted or top-dose-only effect; inactive = no such curve, though single readings can be large or run the other way.

SMILES	JMJD2E inh	PI5P4K alpha inh	JMJD2A Tudor inh	BAZ2B inh	L3MBTL1 block	HP1b chromo inh
CCN1C(=O)/C(=C/c2nc3ccccc3c(=O)n2-c2ccccc2)c2ccccc21	-2%	4	?	3%	-3%	3%
C/C(=N\Nc1ccc(S(N)(=O)=O)cc1[N+](=O)[O-])c1ccccc1O	0%	-2	-21%	-22%	-9%	-9%
C[C@H](NS(=O)(=O)OCC(Cl)(Cl)Cl)C1CC1c1ccccc1 (stereo partly specified)	.	-16	45µM*	?	-4%	-17%
Brc1cccc(CN2CCN(c3ncccn3)CC2)c1	.	0	20µM*	?	0%	?
C=C(C)C(=O)/C=C/CCC/C=C/C(=O)OCC	4%	.	.	.	.	.
Cc1cc(C)cc(NC(=O)Nc2c[nH]c(=O)[nH]c2=O)c1	.	.	-17%	-15%	.	58%
Cc1cc(C(=O)O)ccc1-n1c(C)cc(C=C2C(=O)c3ccccc3C2=O)c1C	?	-20	?	-35%	?	-15%
Cc1ccc(NS(=O)(=O)c2ccc3[nH]c4c(c3c2)CCCC4)c(C)c1	.	.	28µM*	40µM*	.	?
O=C(NNS(=O)(=O)c1ccccc1[N+](=O)[O-])c1cccc([N+](=O)[O-])c1	9%	-3	10µM*	-6%	3%	41%
O=C(Nc1cc(S(=O)(=O)N2CCOCC2)ccc1N1CCOCC1)c1cccs1	.	0	89µM*	0%	5%	-21%
c1ccc(-c2nc(NCc3cccnc3)c3oc4ccccc4c3n2)cc1	-24%	14	?	50µM*	7%	48%
CCC(C)(CCN1CCOCC1)N(Cc1cc2ccccc2n(C)c1=O)C(=O)C1CCCCC1 (stereo unspecified)	.	.	-14%	.	.	.
Cc1c(C)c2cc3c(c(C)c2oc1=O)OCN(CCc1ccccc1)C3	.	.	0%	-21%	.	58%
COC(=O)C(O)(NC(=O)c1ccncc1)C(F)(F)F (stereo unspecified)	4%	-12	-4%	-19%	.	25%
COCc1nnc(NC(=O)c2ccc(S(=O)(=O)N(C)c3ccccc3)cc2)o1	?	-3	79µM*	?	15%	53%
Cc1ccc(NC(=O)CCS(=O)(=O)c2ccc(Br)cc2)nc1	?	-27	20µM*	8%	3%	3%
COc1cccc(/C=N/NC(=S)Nc2cccnc2)c1	-4%	4	-29%	-16%	-2%[11.4 µM]	15%
COc1ccc(-c2ccc(C(c3c(C)[nH][nH]c3=O)c3c(C)[nH][nH]c3=O)o2)c([N+](=O)[O-])c1	38%	-2	?	40µM*	-21%	-12%
COc1ccc(S(=O)(=O)Nc2c(C(=O)O)[nH]c3ccc(OC)cc23)cc1	.	-11	20µM*	?	.	-30%
Cc1nc2sccn2c1-c1csc(NCc2ccccc2)n1	-19%	.	63µM*	?	-8%	?
COc1ccc(S(=O)(=O)c2cc3cc(OC)ccc3oc2=O)cc1	.	.	-5%	-9%	.	36%
CC(=O)c1c(C)nc(-c2ccc(Cl)cc2)nc1N=CN(C)C	?	1	?	79µM*	6%	17%
O=C(Cn1cncn1)N/N=C/c1cc([N+](=O)[O-])ccc1O	25µM*	4	25µM*	22µM*	?	35%
CCCNC(=O)C1=CC(c2ccc3c(c2)OCO3)=NS(=O)(=O)N1C	.	.	-11%	-3%	.	23%
CN(C)c1cc2c(c(N(C)C)c1)C(=O)c1ccccc1C2=O	-2%	2	?	8.9µM*	18µM*	?
SMILES	JMJD2E inh	PI5P4K alpha inh	JMJD2A Tudor inh	BAZ2B inh	L3MBTL1 block	HP1b chromo inh
O=c1[nH]c(CN2CCN(c3ccc([N+](=O)[O-])cc3)CC2)nc2ccsc12	-4%	-14	?	?	.	5%
CC(C)COc1ccc(C(=O)Nc2ncn[nH]2)cc1	.	0	-18%	18%	41%	21%
CCc1ccc(C(=O)Nc2cccc(-c3nc4cc(C(C)C)ccc4o3)c2)cc1	.	.	3%	-4%	.	45%
O=C1C(=C2SCCCS2)CC/C1=C\c1ccc(F)cc1	4%	5	-23%	-1%	-11%	21%
CCNc1cccc(S(=O)(=O)N2CCCN(S(=O)(=O)c3ccc4c(c3)OCCO4)CC2)c1	.	.	-22%	.	.	.
OCCN(CCO)c1ccc(C(c2ccc(Cl)cc2)c2ccc(N(CCO)CCO)cc2Cl)c(Cl)c1	3%	-7	?	?	-27%	-8%
COc1ccc(-c2csc(NC(C)=O)n2)cc1OC	9%	-8	56µM*	-13%	.	-18%
CCOc1cccc(/C=N/NC(=S)Nc2ccccc2[N+](=O)[O-])c1O	?	-21	?	11µM*	?	9%
CCN(CC)c1ccc(C=C2C(=O)OC3(CCCCC3)OC2=O)cc1	-21%	-1	-31%	?	-22%	26%
Nc1nc(SCc2ccccc2)c2[nH]cnc2n1	.	-6	-18%	3%	.	26%
Brc1cccc(OCCCCn2cncn2)c1	.	-5	25µM*	50µM*	8%	?
CC1(C)N(O)CC(c2cccs2)=[N+]1[O-]	2%	.	28µM*	50µM*	.	-23%
COc1ccc(-n2c(C)cc(-c3cn4cccc(C)c4n3)c2C)cc1	-100%	-3	?	40µM*	-15%	-11%
COc1ccccc1C(=O)NCCn1cc(SCc2ccc(C)cc2)c2ccccc21	.	.	-19%	-20%	.	34%
CCCn1nnnc1NC(=O)COc1ccc(Br)cc1	-7%	-8	?	79µM*	-26%	40%
CCCCCSc1nc2sc3c(c2c(=O)n1-c1ccc(OC)cc1)CCN(C(C)=O)C3	.	.	?	-38%	.	-18%
CCc1cccc(CC)c1NC(=S)NCCc1c(C)[nH]c2ccc(C)cc12	-1%	1	32µM*	28µM*	-21%	-22%
Cc1nn(-c2ccccc2)c(C)c1/C=N/n1c(-c2ccc(Cl)cc2)n[nH]c1=S	-4%	-12	?	-27%	-5%	-7%
CC(=O)NCCOc1cccc(OCCNC(C)=O)c1	-7%	5	-14%	7%	-5%	35%
O=C(NCCN1CCOCC1)c1cc(Cl)ccc1Cl	.	-4	-15%	-1%	0%	27%
Cc1cc(C(=O)NCc2ccc(C(=O)O)o2)c(C)o1	-7%	.	22µM*	56µM*	.	?
